From PubChem BioAssay (NCI)
“And” between values parts separate entries of the source, which are not always exact repeats. Identical values can stand only once. The panel holds about 79,000 compounds, 15% with a hit somewhere; the sample as a whole holds those more often. Some structures have more than one record in an assay (separate samples or runs), and their calls can disagree. The source made the active and inactive calls. Rule as the data show it: active = growth inhibition above about 70%; inactive = the rest.

Legend:
[1] = NCI Yeast Anticancer Drug Screen. Data for the rad52 strain (AID 147);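 also: 0% = growth of vehicle-treated control cultures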; settings: S. cerevisiae rad52 mutant growth inhibition, stronger effect = higher value
Outline: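 Here a repair-compromised yeast strain receives each compound; its growth is then quantified and normalised to vehicle-only controls.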

[2] = NCI Yeast Anticancer Drug Screen. Data for the wt1 strain (AID 149);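 also: 0% = growth of vehicle-treated wt1 cultures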; settings: S. cerevisiae wt1 strain (SPY 50644) growth inhibition, stronger effect = higher value
Outline: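 Readout: yeast growth inhibition, normalised to vehicle controls, in the wt1 strain exposed to test compounds.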

[3] = NCI Yeast Anticancer Drug Screen. Data for the mgt1 strain (AID 153); settings: S. cerevisiae mgt1 mutant growth inhibition, stronger effect = higher value
Outline: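 Measured: inhibition of mgt1 yeast growth by compound, normalized to vehicle-treated cultures.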

[4] = NCI Yeast Anticancer Drug Screen. Data for the rad50 strain (AID 155);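 also: 0% = growth of vehicle-only cultures of the same strain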; settings: S. cerevisiae rad50 strain growth inhibition, stronger effect = higher value
Outline: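 Compounds were tested on a yeast strain with an engineered DNA damage repair alteration; the reported value is growth inhibition normalised to vehicle treatment.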

[5] = NCI Yeast Anticancer Drug Screen. Data for the mec2-1 strain (AID 157); settings: S. cerevisiae mec2-1 strain, stronger effect = higher value
Outline: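 Using mec2-1 yeast: add compound, measure growth, express inhibition versus vehicle-treated cultures.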

[6] = NCI Yeast Anticancer Drug Screen. Data for the rad14 strain (AID 159);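 also: 0% = growth of vehicle-treated control cultures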; settings: S. cerevisiae rad14 strain growth inhibition, stronger effect = higher value
Outline: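 Compound-treated yeast with a defined DNA-repair lesion; growth inhibition normalised to vehicle-treated cultures.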

[7] = NCI Yeast Anticancer Drug Screen. Data for the sgs1 mgt1 strain (AID 161);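 also: 0% = growth of cultures given vehicle only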; settings: S. cerevisiae sgs1 mgt1 strain, stronger effect = higher value
Outline: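 This yeast growth screen uses a strain with defined DNA-repair lesions; compound-treated growth is compared with vehicle-treated growth.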

[8] = NCI Yeast Anticancer Drug Screen. Data for the CLN2oe strain (AID 163);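 also: 0% = growth of vehicle-only control cultures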; settings: S. cerevisiae CLN2oe strain, stronger effect = higher value
Outline: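 Whole-cell yeast growth assay. A strain engineered for altered cell-cycle control received compound, and inhibition relative to vehicle-treated cultures was recorded.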

[9] = NCI Yeast Anticancer Drug Screen. Data for the cln2 rad14 strain (AID 165);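 also: 0% = growth equal to vehicle treated cultures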; settings: S. cerevisiae cln2 rad14 strain, stronger effect = higher value
Outline: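 Yeast strain cln2 rad14, bearing defects in cell cycle control and DNA repair, serves as the test system; values reflect growth inhibition compared with vehicle.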

[10] = NCI Yeast Anticancer Drug Screen. Data for the bub3 strain (AID 167); settings: S. cerevisiae bub3 mutant strain, stronger effect = higher value
Outline: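 Growth of a checkpoint-deficient yeast mutant is measured after compound exposure. Values represent inhibition relative to vehicle.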

[11] = NCI Yeast Anticancer Drug Screen. Data for the wt2 strain (AID 169);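 also: 0% = growth of vehicle-treated yeast cultures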; settings: S. cerevisiae wt2 strain growth inhibition, stronger effect = higher value
Outline: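 Treated yeast vs. vehicle-treated yeast: growth inhibition determined.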

[12] = NCI Yeast Anticancer Drug Screen. Data for the mlh1 strain (AID 171);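 also: 0% = growth of vehicle-treated control cultures of the same strain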; settings: S. cerevisiae mlh1 strain growth inhibition, stronger effect = higher value
Outline: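 A yeast strain with a defined genetic lesion serves as the test organism. Cultures receive compound or vehicle, and growth is measured.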

[13] = NCI Yeast Anticancer Drug Screen. Data for the sgs1 strain (AID 173);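 also: 0% = growth of vehicle-only control cultures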; settings: S. cerevisiae sgs1 mutant, stronger effect = higher value
Outline: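 A genetically defined yeast mutant is incubated with the test compound, and its growth is compared to that of the same strain given vehicle.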

[14] = NCI Yeast Anticancer Drug Screen. Data for the mlh1 rad18 strain (AID 175); settings: S. cerevisiae mlh1 rad18 strain growth inhibition, stronger effect = higher value
Outline: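 Steps: expose repair-defective yeast to compound; measure growth; express inhibition against vehicle-treated controls.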

[15] = NCI Yeast Anticancer Drug Screen. Data for the rad18 strain (AID 177); settings: S. cerevisiae rad18 mutant growth inhibition, stronger effect = higher value
Outline: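 Measured value is growth inhibition of a yeast strain bearing a DNA repair alteration, referenced to vehicle-treated cells.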

[16] = NCI Yeast Anticancer Drug Screen. Data for the rad50EPP+ strain (AID 151);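 also: 0% = growth of vehicle-treated control cultures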; settings: S. cerevisiae rad50 mutant strain, stronger effect = higher value
Outline: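 Read-out is yeast growth inhibition relative to vehicle; cells used were the rad50EPP+ strain.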

[17] = at 5.0 µM (retest, dose inferred, filed as 0.5)
[18] = at 50.0 µM (retest, dose inferred, filed as 5.0)

Measured: growth inhibition

CN(C)CCOC1(Cc2ccc(Cl)cc2Cl)CCC(C(C)(C)C)CC1 (stereo not drawn)
active: [1]; at 11.0 µM 99% and 98% | [1]; at 33.0 µM 99% | [1]; at 100.0 µM 99% and 97% | [2]; at 11.0 µM 98% and 86% | [2]; at 33.0 µM 99% | [2]; at 100.0 µM 100% and 99% | [3]; at 11.0 µM 99% | [3]; at 33.0 µM 100% and 99% | [3]; at 100.0 µM 100% and 99% | [4]; at 11.0 µM 99% | [4]; at 33.0 µM 99% | [4]; [18] 100% | [4]; at 50.0 µM 98.8% and 99.2% | [4]; at 100.0 µM 99% | [5]; at 11.0 µM 99% | [5]; at 33.0 µM 100% and 99% | [5]; [18] 100% | [5]; at 50.0 µM 99.5% | [5]; at 100.0 µM 100% and 99% | [6]; at 11.0 µM 99% | [6]; at 33.0 µM 99% | [6]; at 100.0 µM 100% and 99% | [7]; [18] 100% | [7]; at 50.0 µM 99.5% and 99.7% | [8]; at 11.0 µM 99% and 81% | [8]; at 33.0 µM 98% | [8]; at 100.0 µM 97% and 99% | [9]; [18] 100% | [9]; at 50.0 µM 99.1% and 97.9% | [10]; at 11.0 µM 99% and 98% | [10]; at 33.0 µM 99% and 98% | [10]; [18] 100% | [10]; at 50.0 µM 99.2% and 95.8% | [10]; at 100.0 µM 99% | [11]; at 11.0 µM 99% | [11]; at 33.0 µM 100% and 99% | [11]; at 100.0 µM 100% | [12]; at 11.0 µM 99% | [12]; at 33.0 µM 100% and 99% | [12]; at 100.0 µM 100% and 99% | [13]; at 11.0 µM 99% | [13]; at 33.0 µM 100% and 99% | [13]; at 100.0 µM 100% and 99% | [14]; [18] 100% and 99% | [14]; at 50.0 µM 99.5% and 99.4% | [15]; at 11.0 µM 99% and 98% | [15]; at 33.0 µM 99% | [15]; at 100.0 µM 99%
96% (active) and 68% (inactive): [14]; [17]
inactive: [1]; at 1.2 µM 1% and -3% | [1]; at 3.7 µM 1% and 0% | [2]; at 1.2 µM 0% and -4% | [2]; at 3.7 µM -4% and -6% | [3]; at 1.2 µM 0% and -3% | [3]; at 3.7 µM 14% and 19% | [4]; at 1.2 µM 1% and -4% | [4]; at 3.7 µM 3% | [4]; [17] 48% and 22% | [5]; at 1.2 µM -5% and -2% | [5]; at 3.7 µM -4% and 5% | [5]; [17] 49% and 21% | [6]; at 1.2 µM -3% and -1% | [6]; at 3.7 µM 11% and 18% | [7]; [17] 64% and 58% | [8]; at 1.2 µM -9% and -8% | [8]; at 3.7 µM -8% | [9]; [17] 40% and 16% | [10]; at 1.2 µM -8% and -3% | [10]; at 3.7 µM 0% and -2% | [10]; [17] 8% and 15% | [11]; at 1.2 µM -1% and -3% | [11]; at 3.7 µM 3% and 8% | [12]; at 1.2 µM 0% and -1% | [12]; at 3.7 µM 6% and 14% | [13]; at 1.2 µM -1% | [13]; at 3.7 µM 11% and 26% | [15]; at 1.2 µM 0% and -4% | [15]; at 3.7 µM 0% and -2%

O=C1N=C2SC=C(NC(=S)Nc3ccccc3)N2NC12c1ccccc1-c1ccccc12
active: [1]; at 100.0 µM 73% | [2]; at 100.0 µM 78% | [4]; at 50.0 µM 78% | [4]; at 100.0 µM 76% | [5]; at 100.0 µM 81% | [6]; at 100.0 µM 84% | [8]; at 100.0 µM 76% | [10]; at 50.0 µM 74.7% | [10]; at 100.0 µM 70% | [11]; at 33.0 µM 76% | [11]; at 100.0 µM 90% | [12]; at 100.0 µM 81% | [13]; at 33.0 µM 81% | [13]; at 100.0 µM 90% | [15]; at 100.0 µM 77%
inactive: [1]; at 1.2 µM 11% | [1]; at 3.7 µM 12% | [1]; at 11.0 µM 19% | [1]; at 33.0 µM 46% | [2]; at 1.2 µM 3% | [2]; at 3.7 µM 3% | [2]; at 11.0 µM 7% | [2]; at 33.0 µM 38% | [16]; at 1.2 µM 2% | [16]; at 3.7 µM 7% | [16]; at 11.0 µM 5% | [16]; at 33.0 µM 11% | [16]; at 100.0 µM 16% | [4]; at 1.2 µM 6% | [4]; at 3.7 µM 0% | [4]; [17] 1% | [4]; at 11.0 µM 4% | [4]; at 33.0 µM 49% | [4]; [18] 48% | [5]; at 1.2 µM 15% | [5]; at 3.7 µM 13% | [5]; [17] -11% | [5]; at 11.0 µM 22% | [5]; at 33.0 µM 57% | [5]; [18] 8% | [5]; at 50.0 µM 45.9% | [6]; at 1.2 µM 10% | [6]; at 3.7 µM 3% | [6]; at 11.0 µM 14% | [6]; at 33.0 µM 49% | [8]; at 1.2 µM 12% | [8]; at 3.7 µM 4% | [8]; at 11.0 µM 13% | [8]; at 33.0 µM 64% | [9]; [17] -4% | [9]; [18] 15% | [9]; at 50.0 µM 57.9% | [10]; at 1.2 µM 10% | [10]; at 3.7 µM 5% | [10]; [17] -14% | [10]; at 11.0 µM 11% | [10]; at 33.0 µM 54% | [10]; [18] 46% | [11]; at 1.2 µM 2% | [11]; at 3.7 µM 4% | [11]; at 11.0 µM 23% | [12]; at 1.2 µM 10% | [12]; at 3.7 µM 8% | [12]; at 11.0 µM 20% | [12]; at 33.0 µM 59% | [13]; at 1.2 µM 10% | [13]; at 3.7 µM 15% | [13]; at 11.0 µM 28% | [14]; [17] -10% | [14]; [18] 41% | [14]; at 50.0 µM 69.7% | [15]; at 1.2 µM 14% | [15]; at 3.7 µM 19% | [15]; at 11.0 µM 24% | [15]; at 33.0 µM 49%

N=C1N=Nc2nc(C3(c4nc5n(c4O)C(=N)N=N5)Cc4ccccc4C3=O)c(O)n21 (stereo not drawn)
inactive: [1]; at 1.2 µM -1% | [1]; at 3.7 µM 1% | [1]; at 11.0 µM 5% | [1]; at 33.0 µM 18% | [1]; at 100.0 µM 69% | [2]; at 1.2 µM 3% | [2]; at 3.7 µM 7% | [2]; at 11.0 µM 11% | [2]; at 33.0 µM 23% | [2]; at 100.0 µM 67% | [16]; at 1.2 µM -2% | [16]; at 3.7 µM 0% | [16]; at 11.0 µM -1% | [16]; at 33.0 µM -1% | [16]; at 100.0 µM 3% | [3]; at 1.2 µM 5% | [3]; at 3.7 µM 7% | [3]; at 11.0 µM 22% | [4]; at 1.2 µM -9% | [4]; at 3.7 µM 34% | [4]; [17] 4% | [4]; at 11.0 µM -3% | [4]; at 33.0 µM 66% | [4]; [18] 38% | [6]; at 1.2 µM 7% | [6]; at 3.7 µM 21%
active: [3]; at 33.0 µM 90% | [3]; at 100.0 µM 99% | [4]; at 50.0 µM 82.2% | [4]; at 100.0 µM 94%
